# In all, about 310,000 compounds went through this assay and about 14,000 (4.5%) showed an effect of 50% or more. The effect is printed as a negative number. Many of the other results were omitted from the sample, so strong results are more common in it than they were.
# Molecular target: human ether-à-go-go-related gene (hERG) potassium channel (human, UniProt Q12809)
# Test: primary screen, population patch clamp on CHO cells stably expressing hERG; higher = less effect of the substance
# 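Further: peak tail current of the secondary pulse compared with the same well before compound.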
# Sequence of human ether-à-go-go-related gene (hERG) potassium channel (Q12809 whole entry, looked up): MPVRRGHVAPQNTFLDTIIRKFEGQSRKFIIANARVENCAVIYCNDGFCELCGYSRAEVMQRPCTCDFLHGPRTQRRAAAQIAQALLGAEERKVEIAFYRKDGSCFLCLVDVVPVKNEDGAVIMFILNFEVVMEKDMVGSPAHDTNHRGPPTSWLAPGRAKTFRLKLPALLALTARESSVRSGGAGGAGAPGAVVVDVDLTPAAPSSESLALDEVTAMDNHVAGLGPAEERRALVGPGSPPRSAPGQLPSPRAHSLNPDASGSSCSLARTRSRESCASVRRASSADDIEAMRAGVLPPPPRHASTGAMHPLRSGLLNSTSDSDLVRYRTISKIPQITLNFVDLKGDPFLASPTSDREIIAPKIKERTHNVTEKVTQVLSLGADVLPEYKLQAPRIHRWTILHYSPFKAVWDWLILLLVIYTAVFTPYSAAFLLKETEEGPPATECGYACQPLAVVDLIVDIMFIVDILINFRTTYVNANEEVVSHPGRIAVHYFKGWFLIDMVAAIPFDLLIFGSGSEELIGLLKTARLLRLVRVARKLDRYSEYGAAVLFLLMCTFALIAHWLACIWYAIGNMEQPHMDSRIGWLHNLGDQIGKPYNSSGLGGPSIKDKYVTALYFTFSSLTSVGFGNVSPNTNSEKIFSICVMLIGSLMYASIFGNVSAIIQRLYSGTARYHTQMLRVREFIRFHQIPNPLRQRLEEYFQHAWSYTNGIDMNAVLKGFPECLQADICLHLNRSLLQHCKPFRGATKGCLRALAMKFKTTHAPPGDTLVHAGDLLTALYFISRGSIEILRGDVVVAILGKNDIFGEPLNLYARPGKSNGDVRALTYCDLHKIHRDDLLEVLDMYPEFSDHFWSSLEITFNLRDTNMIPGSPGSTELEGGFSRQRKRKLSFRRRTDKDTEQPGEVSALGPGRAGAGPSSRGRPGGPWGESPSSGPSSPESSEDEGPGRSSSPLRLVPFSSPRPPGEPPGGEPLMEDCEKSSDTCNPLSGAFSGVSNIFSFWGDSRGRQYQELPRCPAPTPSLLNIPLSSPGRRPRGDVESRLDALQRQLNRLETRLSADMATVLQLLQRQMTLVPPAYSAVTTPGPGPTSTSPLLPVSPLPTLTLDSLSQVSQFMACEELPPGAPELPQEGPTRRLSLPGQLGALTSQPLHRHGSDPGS
row,SMILES,"hERG current change (%, negative = inhibition) at 10uM [%]"
1,Cc1c(C(=O)NCc2ccco2)cccc1[N+](=O)[O-],-6.07
2,COC(=O)c1ccc(S(=O)(=O)NCc2ccco2)o1,6.1
3,Cc1cnc(NC(=O)CSc2nnc(-c3cccs3)n2C)s1,-59.4
4,CCOc1ccc(C2=CSC3=NCCN23)cc1[N+](=O)[O-],-75.5
5,COc1ccc(C(C(=O)NC(C)(C)C)N(C(=O)CNC(=O)c2cccs2)c2ccc(NC(C)=O)cc2)cc1OC (centres unmarked),10.4
6,CCCOC(c1ccccc1)(c1ccccc1)C(Oc1nc(C)cc(C)n1)C(=O)O (centres unmarked),21.5
7,COc1ccc(NC(=O)c2ccc(COCC(F)(F)C(F)F)cc2)cc1OC,7.39
8,O=C(CCC(=O)N1CCN(c2ccc(O)cc2)CC1)c1ccc(Br)cc1,-44.4
9,CC(C)(C)NCCCOc1ccc(Cl)cc1C(C)(C)C.O=C(O)C(=O)O,1.96
10,CCN(CC1CCCN(CCc2cccc(OC)c2)C1)C(=O)c1ccc(COC)o1 (centres unmarked),-71
11,COc1ccc(N2CCN(CC(=O)c3c(C)n(C)c4ccc(OC)cc34)CC2)cc1,-4.1
12,O=C(NNC(=S)NC(=O)c1ccccc1)c1ccc(O)cc1,24.7
13,CC(Sc1nncn1C)C(=O)Nc1ccccc1-c1ccccc1 (centres unmarked),8.27
14,Cc1ccc(OCC(O)CN2CCC(Cc3ccccc3)CC2)c(C)c1.Cl (centres unmarked),-75.2
15,c1ccc(CN(Cc2ccccc2)c2ncnc3c2nnn3Cc2ccccc2)cc1,7.63
16,CN(C)S(=O)(=O)c1ccc(C(=O)NCC(=O)N/N=C/c2ccccc2Cl)cc1,5.43
17,COc1cc2cc(CCCOC(=O)c3ccc(F)cc3)oc(=O)c2cc1OC,-29.5
18,COc1ccc(NC(=O)CN2CCN(S(=O)(=O)N(C)C)CC2)cc1,-4.55
19,CCc1cc(=O)oc2c(C)c(O)c(CN3CCCCC3)cc12,-0.833
20,c1ccc(-c2c(-c3ccccc3)n(Cc3ccco3)c3ncnc(NCCCn4ccnc4)c23)cc1,-71.6
21,Cc1ccc(OCCOc2cccc3ccc(C)nc23)c([N+](=O)[O-])c1.O=C(O)C(=O)O,-10.7
22,COc1ccc(-c2noc(-c3ccccc3C(=O)NCc3ccco3)n2)cc1,3.2
23,O=C(Nc1cccc(Cl)c1)OCCOc1ccccc1,23

row,SMILES,"hERG current change (%, negative = inhibition) at 10uM [%]"
1,Cc1ccc(CNC(=O)CCC(=O)Nc2nnc(C3CCCCC3)s2)cc1,17.6
2,O=C(Nc1ccc(Br)cc1)c1cnccn1,-2.9
3,O=C(CSc1nc2c(cnn2-c2cccc(Cl)c2)c(=O)[nH]1)NCCC1=CCCCC1,-16.7
4,CCOc1ccc(-c2nnc(N3CCCCC3)c3ccccc23)cc1,-6.17
5,CCOC(=O)N1CCN(CC(O)COc2ccc(CC)cc2)CC1.Cl (centres unmarked),-31.2
6,CCOc1ccccc1NC(=O)Cn1c(=O)c2ccccc2n(CC)c1=O,-11.7
7,CC(C)C(=O)Nc1ccccc1C(=O)OCC(=O)c1ccc2c(c1)OCCO2,-10.4
8,O=C(CCC(=O)N1CCCc2ccccc21)N1CCN(S(=O)(=O)c2ccccc2)CC1,-9.26
9,CC(=O)Nc1ccc(NC(=O)c2cc(=O)c3ccc(C)cc3o2)cc1,17.4
10,COC(=O)CCC(=O)c1oc2ccc(OC)cc2c1N,4.41
11,CC1CCCN(C(=O)c2ccc(Br)c(S(=O)(=O)N3CCOCC3)c2)C1 (centres unmarked),-7.24
12,CCN1CCN(C(=O)C2CCN(c3nnc(-n4c(C)ccc4C)s3)CC2)CC1,-13
13,O=C(CN(Cc1ccccc1Cl)C(=O)c1csnn1)NCc1ccc2c(c1)OCO2,-51.4
14,Cc1cc2cc(CNC(=O)Cc3ccc([N+](=O)[O-])cc3)ccc2[nH]1,-50.7
15,COCCn1nnnc1C(c1ccccc1OC)N1CCN(C(=O)c2ccco2)CC1 (centres unmarked),-16.1
16,Cc1ccccc1C(=O)NC1CCN(CC(=O)NCc2cccs2)CC1,6.14
17,CCN1CCN(CCCNC(=O)c2cc3cc4ccc(OC)cc4nc3o2)CC1,-17.1
18,Cc1ccc(NC(=O)C2CCCN2C(=O)NC2CCCCC2)cc1 (centres unmarked),8.72
19,COCc1[nH]nc2c1C(c1ccccc1F)C(C#N)=C(N)O2 (centres unmarked),11
20,Cc1ccc2c(CC(=O)Nc3cccc(S(=O)(=O)N4CCOCC4)c3)coc2c1,-51.4
21,O=C(CCc1nnc2ccc(NCc3ccccc3)nn12)NC1CCCC1,11.1
22,O=C(C1CCCN(S(=O)(=O)c2ccc(Cl)cc2)C1)N1CCCC1 (centres unmarked),-19
23,C=CCN1C(=O)C2C(C(=O)NCc3ccccc3)C3(C)C=CC2(O3)C1C(=O)NC(C)(C)C (centres unmarked),19.5

row,SMILES,"hERG current change (%, negative = inhibition) at 10uM [%]"
1,O=C(CSc1nnc(-c2ccccc2)n1-c1ccccc1)NCc1ccco1,1.47
2,CCOc1ccc(-c2c(C)n(-c3ccc(OCC)cc3)c3[n+]2CCCCC3)cc1.[O-][Cl+3]([O-])([O-])[O-],-77.7
3,NC(=S)N/N=C/c1ccc(C(F)(F)F)cc1,11
4,O=C(NCCS(=O)(=O)N1CCN(c2ccccc2F)CC1)c1ccc(Cl)cc1,-55.5
5,CCN(C(=O)COC(=O)CCS(=O)(=O)c1ccc(C)cc1)C1CCS(=O)(=O)C1 (centres unmarked),12.9
6,COc1cccc(-c2cc(C(=O)N/N=C/c3ccco3)c3ccccc3n2)c1,-2.76
7,COc1ccccc1CC(=O)N1CCC(CCC(=O)NC2CC2)CC1,13.8
8,CC(C)(C)OC(=O)N1CCC(CC2CC(c3ccccc3)=NO2)(C(=O)NCc2ccccc2)CC1 (centres unmarked),-18.3
9,Cc1ccc(N(CC(=O)Nc2c(C)cccc2C)S(C)(=O)=O)cc1,1.65
10,Cc1ccc(S(=O)(=O)NC2CCCC2)cc1C,-9.68
11,O=C(NC1CCCc2ccccc21)c1cn2ccccc2n1 (centres unmarked),-25.5
12,CCOC(=O)C1=C(N)OC2=C(C(=O)CCC2)C1c1ccc(C)s1 (centres unmarked),-54.3
13,COc1cc2c(cc1OC)C(c1ccc(Br)cc1)NC(=O)C2 (centres unmarked),12.1
14,CC(=O)c1ccc(N2CCCC2)c(F)c1,1.88
15,CCN(C(=O)C(C)N1C(=O)/C(=C/c2cccs2)SC1=S)C1CCS(=O)(=O)C1 (centres unmarked),-27.3
16,N#Cc1ccccc1CSc1nc2ncc(Br)cc2[nH]1,5.22
17,COc1ccc(CCNCC2C(Oc3ccc(Cl)cc3)C(=O)N2c2ccccc2C)cc1OC.Cl (centres unmarked),-41
18,O=C(NCc1ccccc1)c1c(O)c2ccccc2[nH]c1=O,15.4
19,CCOC(=O)c1cc(C(=O)Nc2sc3c(c2C#N)CCCC3)nn1C,12.4
20,O=C1C(=O)N(CCN2CCOCC2)C(c2ccccc2F)/C1=C(\O)c1ccc(S(=O)(=O)N2CCOCC2)cc1 (centres unmarked),11.5
21,CC(=O)N1CCC2(CC1)CC(=O)c1cc(OCC(=O)N3CCN(C)CC3)ccc1O2,1.86
22,COC(=O)CSc1nnc(-c2ccc(NS(=O)(=O)c3ccccc3)cc2)o1,9.9
23,CC(C)n1c(Nc2ccccc2)nc2ccccc21,-1.84

row,SMILES,"hERG current change (%, negative = inhibition) at 10uM [%]"
1,O=C(Nc1ccc(NC(=O)c2ccc([N+](=O)[O-])o2)cc1Cl)c1ccco1,9.42
2,CC1CCCC(C)N1NC(=S)Nc1ccc(OC(F)F)cc1 (centres unmarked),-68.3
3,COc1cc(O)c(C(CCN2CCCC2)c2ccc(N(C)C)cc2)c(OC)c1 (centres unmarked),-10
4,CCCCOc1ccc(C(=O)N/C(=C/C=C/c2ccccc2)C(=O)NCCCO)cc1,-28.7
5,O=C1CCN(CCc2ccccc2)CCN1[C@H](COc1ccccc1)c1ccccc1,-75.9
6,Cc1cccc(N2N=C(C(=O)O)CCC2=O)c1,10.2
7,CCCCOC(=O)c1sc2nc(N3CCOCC3)c3c(c2c1N)CC(C)(C)OC3,9.29
8,O=C(Cn1ccc([N+](=O)[O-])n1)N1CCc2ccccc21,-2.32
9,O=C1CC(N(C(=O)c2ccco2)c2cccc(Cl)c2)C(=O)N1c1cccc(Cl)c1 (centres unmarked),-19.7
10,OC(CNCCc1ccc(Cl)cc1)COCc1ccco1 (centres unmarked),-44.6
11,O=C(N/N=C/c1cccs1)c1cnccn1,-1.91
12,COc1ccc(CC2(CO)CCN(S(=O)(=O)c3cccc4cccnc34)CC2)cc1,-5.13
13,COc1ccc(CCC(=O)N2CCN(c3ccccc3)CC2)cc1OC,14
14,CC(C)Nc1ccc(Nc2ccccc2)cc1,-0.32
15,Cc1ccc(NC(=O)C(c2ccccc2)N2CCN(CC(=O)N3CCOCC3)CC2)cc1Cl (centres unmarked),-67.4
16,Cc1ccc(N=C(N(C)C)P(=O)(N(C)C)N(C)C)cc1,17.4
17,COc1ccc(N2CCN(C3CCCN(Cc4ccc(F)c(F)c4)C3)CC2)cc1 (centres unmarked),-64.6
18,O=C(CCc1nc2ccccc2s1)N1CCN(S(=O)(=O)c2cccs2)CC1,-66.7
19,CCOc1ccc2[nH]c3c(N4CCN(C(=O)c5ccco5)CC4)ncnc3c2c1,-58.4
20,CCN(CC)c1ccc2c(C)c(CN3CCOCC3)c(=O)oc2c1,-11.1
